Screens as filed in PubChem.
IDE exosite FP: exo-site inhibitors of human insulin-degrading enzyme. purified IDE, FL-6b probe fluorescence polarization; hits give low values. hit rate 6.3% among 17,000. z-score at 20 µM. P14735. AID 1259349;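 active = z-score of -3 or lower, meaning strong loss of probe binding signal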;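 also: His-tagged human IDE residues 42-1019 made in E. coli with 30 nM FL-6b probe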
Target sequence (P14735 42-1019 limits assumed): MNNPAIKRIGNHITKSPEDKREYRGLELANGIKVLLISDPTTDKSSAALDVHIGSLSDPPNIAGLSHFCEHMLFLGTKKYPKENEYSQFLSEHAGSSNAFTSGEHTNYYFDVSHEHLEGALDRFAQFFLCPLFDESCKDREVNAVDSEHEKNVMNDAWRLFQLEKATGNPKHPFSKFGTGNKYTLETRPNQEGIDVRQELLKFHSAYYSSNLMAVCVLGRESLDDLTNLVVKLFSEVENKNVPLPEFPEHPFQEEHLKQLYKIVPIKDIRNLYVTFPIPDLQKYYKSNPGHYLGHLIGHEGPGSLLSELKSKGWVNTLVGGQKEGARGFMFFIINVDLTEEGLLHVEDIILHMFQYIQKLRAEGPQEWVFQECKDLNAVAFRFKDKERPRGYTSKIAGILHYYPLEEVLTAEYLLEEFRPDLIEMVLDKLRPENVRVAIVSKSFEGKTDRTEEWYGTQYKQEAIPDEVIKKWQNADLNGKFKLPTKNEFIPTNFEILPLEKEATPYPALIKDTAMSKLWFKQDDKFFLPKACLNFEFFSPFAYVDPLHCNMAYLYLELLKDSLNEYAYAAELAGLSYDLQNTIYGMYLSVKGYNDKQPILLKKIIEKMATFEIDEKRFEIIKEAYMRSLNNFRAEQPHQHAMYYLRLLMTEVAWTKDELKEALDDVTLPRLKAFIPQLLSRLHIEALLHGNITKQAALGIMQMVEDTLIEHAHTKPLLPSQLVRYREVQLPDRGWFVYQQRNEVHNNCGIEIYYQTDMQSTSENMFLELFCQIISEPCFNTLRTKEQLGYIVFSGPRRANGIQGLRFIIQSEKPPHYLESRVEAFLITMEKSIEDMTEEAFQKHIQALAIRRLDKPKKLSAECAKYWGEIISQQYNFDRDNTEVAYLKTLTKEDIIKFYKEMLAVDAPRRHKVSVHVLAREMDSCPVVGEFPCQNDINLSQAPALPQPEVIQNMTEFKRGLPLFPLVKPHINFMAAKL
The depositor's hits bear a star. The entries come from a sample that favours hits as a whole.

SMILES	IDE exosite FP
CCS(=O)(=O)Nc1ccc2c(c1)C(=O)N(C)[C@H]1CC[C@@H](CC(=O)NCc3ccccc3F)O[C@@H]1CO2	0.36
Cc1ccccc1-c1ccc([C@@H]2[C@@H](CO)N3C(=O)CN(S(C)(=O)=O)C[C@H]23)cc1	-1.5
CCC(=O)N1[C@H](CO)[C@@H](c2ccccc2)[C@@H]1CN(CC)C(=O)c1cccc(F)c1	-1.9
CCC(=O)N1CCCCN2[C@H](CO)[C@@H](c3ccc(C#CCOC)cc3)[C@H]2C1	2.8
N#C[C@@H]1[C@H](c2ccccc2C2=CCCCC2)[C@H](CO)N1C(=O)c1ccccn1	-0.14
O=C(C[C@@H]1C=C[C@H](NC(=O)Nc2cccc(F)c2)[C@@H](CO)O1)NCC1CCCCC1	1.2
O=C(CC1CC1)N1CC(=O)N2[C@H](CO)[C@H](c3ccc(C#Cc4ccccc4)cc3)[C@H]2C1	-16*
O=C(C1CCCC1)N1CC(=O)N2[C@H](C1)[C@H](c1ccc(C#CC3CCCC3)cc1)[C@@H]2CO	2.2
COc1ccccc1S(=O)(=O)N(C)C[C@H]1OCc2ccccc2-c2ccccc2C(=O)N([C@@H](C)CO)C[C@@H]1C	-1.5
CCC(=O)NC[C@@H]1[C@H](c2ccc(C3=CCCC3)cc2)[C@@H](CO)N1C(=O)C1CC1	3
CC(=O)N1CCCCN2[C@H](CO)[C@H](c3ccc(-c4ccc(C)cc4)cc3)[C@H]2C1	-1.8
C[C@@H]1CN([C@@H](C)CO)C(=O)Cc2cc(NC(=O)CCC(F)(F)F)ccc2O[C@@H]1CN(C)CC1CC1	-1
O=C(CC1CC1)N1CC(=O)N2[C@H](CO)[C@H](c3ccc(C#Cc4ccc(F)cc4)cc3)[C@H]2C1	0.74
O=C(Nc1ccc2c(c1)[C@H]1C[C@@H](CC(=O)N3CCCCC3)O[C@H](CO)[C@H]1O2)NC1CCCCC1	-0.21
CC(=O)N1[C@@H](CO)[C@@H](c2ccc(C3=CCCC3)cc2)C12CN(C(=O)NC(C)C)C2	1.2
CCS(=O)(=O)N1CCCCN2[C@H](CO)[C@@H](c3ccc(C#Cc4ccccc4OC)cc3)[C@H]2C1	-6.5*
CCC(=O)N1CCCCN2[C@H](CO)[C@@H](c3ccc(-c4ccc(F)cc4)cc3)[C@H]2C1	1.4
CC(C)NC(=O)N1CC(=O)N2[C@H](C1)[C@@H](c1ccc(/C=C/c3ccccc3)cc1)[C@@H]2CO	-2.8
C[C@@H]1CN([C@@H](C)CO)S(=O)(=O)c2ccc(-c3cncnc3)cc2O[C@@H]1CN(C)C(=O)NC1CCCC1	0.01
Cc1ccccc1S(=O)(=O)N1[C@H](C#N)[C@@H](c2ccccc2)[C@@H]1CO	-0.0097
C[C@H]1CN([C@@H](C)CO)C(=O)c2ccccc2-c2ccccc2CO[C@@H]1CN(C)C(=O)Nc1cccc(C(F)(F)F)c1	0.52
CCCC#Cc1ccc([C@@H]2[C@H](CO)N3C(=O)CN(C(=O)Cc4cccnc4)C[C@@H]23)cc1	-0.58
C[C@@H]1CN([C@H](C)CO)C(=O)CCCn2nncc2CO[C@H]1CN(C)CC1CCCCC1	0.7
CC(C)C#Cc1ccc([C@H]2[C@@H](CO)N3CCCCN(CC4CC4)C[C@@H]23)cc1	4.7
Cc1ccc(S(=O)(=O)N2C[C@H](O)COC[C@H]3O[C@@H](CC(=O)N4CCc5ccccc5C4)CC[C@@H]32)cc1	-0.22
SMILES	IDE exosite FP
O=C(Cc1ccccn1)N1CC2(C1)[C@@H](c1ccccc1)[C@H](CO)N2C(=O)c1ccncc1	-3.6*
CCCC#Cc1ccc([C@H]2[C@@H](CO)N3CCCCN(C(=O)NC4CCCC4)C[C@@H]23)cc1	-1
O=C(c1cnccn1)N1CC(=O)N2[C@H](C1)[C@@H](c1ccc(-c3ccccc3)cc1)[C@@H]2CO	-6*
O=C(NC[C@H]1[C@H](c2ccccc2)[C@@H](CO)N1C(=O)C1CC1)NC1CCCC1	1
C[C@@H]1CN([C@H](C)CO)C(=O)CCCn2nncc2CO[C@H]1CN(C)S(=O)(=O)c1ccccc1C#N	1.3
CC(=O)N1[C@@H](CO)[C@H](c2ccccc2)[C@@H]1CN(C(=O)c1ccc(F)cc1)C(C)C	4.3
COc1ccc(-c2ccc(C3[C@H]4CNC[C@@H]3N4S(=O)(=O)c3cn(C)cn3)cc2)cc1 (stereo not given in full)	-0.26
O=C(C1CCCC1)N1CC(=O)N2[C@H](CO)[C@H](c3ccc(-c4ccccc4F)cc3)[C@@H]2C1	-3.6*
O=C(CN1CCOCC1)N1CC(=O)N2[C@H](CO)[C@@H](c3ccc(/C=C/c4ccccc4)cc3)[C@@H]2C1	-4.4*
COCC#Cc1ccc([C@@H]2[C@@H](CO)N3CCCCN(Cc4ccncc4)C[C@H]23)cc1	2.6
COCC(=O)N(C[C@H]1N[C@H](CO)[C@@H]1c1ccc(-c2ccccc2)cc1)C(C)C	1.2
COCC(=O)N1CCCCN2[C@H](C1)[C@H](c1ccc(-c3ccc(C)cc3)cc1)[C@@H]2CO	1.1
O=C1CCC(=O)N[C@H](c2ccc(F)cc2)C/C=C\C[C@@H](c2ccc(F)cc2)N1	-0.81
O=S(=O)(c1ccccc1)N1CCCCN2[C@H](CO)[C@H](c3ccc(-c4cncnc4)cc3)[C@H]2C1	2.8
COCC(=O)N1CCCCN2[C@@H](CO)[C@@H](c3ccc(C#Cc4cccnc4)cc3)[C@@H]2C1	2.2
CCCNC(=O)N1CC(=O)N2[C@H](CO)[C@H](c3ccc(C#Cc4cccc(F)c4)cc3)[C@H]2C1	0.55
COc1cccc(NC(=O)Nc2ccc3c(c2)C(=O)N(C)C[C@@H](OC)[C@@H](C)CN[C@H](C)CO3)c1	-0.96
Cc1ccccc1-c1ccc([C@@H]2[C@H](CO)N3CCCCN(C(=O)Nc4ccc(F)cc4)C[C@@H]23)cc1	-11*
Cn1cnc(S(=O)(=O)N2CCCCN3[C@H](CO)[C@@H](c4ccc(-c5ccccc5)cc4)[C@@H]3C2)c1	-9.4*
COCC(=O)N1[C@H](C#N)[C@H](c2ccc(C3=CCCC3)cc2)[C@@H]1CO	1.3
CCS(=O)(=O)N1CC2(C1)[C@H](c1ccccc1)[C@@H](CO)N2C(=O)c1ccccc1	0.23
Cc1cccc(-c2ccc([C@@H]3[C@H]4CN(Cc5cncnc5)CCCCN4[C@H]3CO)cc2)c1	-4.7*
O=C(Nc1ccccc1F)N1CCCCN2[C@H](CO)[C@H](c3ccc(C#Cc4ccccc4)cc3)[C@H]2C1	-2
O=C(C1CCOCC1)N1CC2(C1)[C@@H](c1ccccc1)[C@H](CO)N2Cc1ccccc1F	0.82
COC(=O)C[C@@H]1C[C@H]2c3cc(NC(=O)c4ccc5c(c4)OCO5)ccc3O[C@H]2[C@@H](CO)O1	-0.27
SMILES	IDE exosite FP
CN(C)C(=O)c1cccc(-c2ccc([C@@H]3[C@@H](CO)N4C(=O)CN(C(=O)C5CCCCC5)C[C@@H]34)cc2)c1	2.8
CNC[C@H]1OCCCC[C@@H](C)Oc2ccc(N)cc2C(=O)N([C@@H](C)CO)C[C@H]1C	1.8
O=C(C[C@@H]1C[C@H]2c3cc(NC(=O)NC4CCCC4)ccc3O[C@H]2[C@H](CO)O1)NCc1ccccc1F	0
O=C(NC1CCCCC1)N1CC(=O)N2[C@H](CO)[C@@H](c3ccc(-c4ccccc4)cc3)[C@H]2C1	-5.2*
N#Cc1ccc(-c2ccc(C3[C@@H]4CN(C(=O)c5ccncc5)C[C@H]3N4)cc2)cc1 (stereo not given in full)	-0.56
O=C(C1CCCCC1)N1C[C@@H]2N[C@H](C1)C2c1ccc(-c2ccccc2F)cc1 (stereo not given in full)	0.62
